Screening results as filed in PubChem.
Compounds with a hit are over-represented: about 4% of the library has one in this group of screens.
Measles CPE: protection of cells from measles virus. actives 1.5% (n = 140,000). Measles virus-infected cells, CPE protection, absorbance. protection (pct of control), % at 4 µM; in the data active = protection mostly above about 24%, no sharp cut-off; inactive = mostly below about 26%
ROMK mod: modulates human ROMK potassium channel activity; B-score at 10 µM; Tet-inducible ROMK, thallium flux fluorescence; actives lie on both sides; AID 1918; actives 2% (n = 130,000);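 active = signal ratio slope over the read window, or its plate-corrected B-score, at least 3 SD from the plate mean, either direction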;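 also: B-score of the F/F0 ratio slope over 7 to 12 s after thallium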
Target sequence (P48048 whole entry, looked up): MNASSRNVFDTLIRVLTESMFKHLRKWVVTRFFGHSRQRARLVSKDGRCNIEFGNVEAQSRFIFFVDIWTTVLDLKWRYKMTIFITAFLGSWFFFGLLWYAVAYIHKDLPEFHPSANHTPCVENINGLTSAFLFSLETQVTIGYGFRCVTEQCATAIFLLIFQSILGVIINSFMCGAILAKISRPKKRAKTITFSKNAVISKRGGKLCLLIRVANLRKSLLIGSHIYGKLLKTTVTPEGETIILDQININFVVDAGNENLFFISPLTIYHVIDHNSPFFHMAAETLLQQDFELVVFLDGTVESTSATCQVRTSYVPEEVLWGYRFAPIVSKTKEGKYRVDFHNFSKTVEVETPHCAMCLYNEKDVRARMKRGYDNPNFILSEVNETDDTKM
Arbovirus inh: antivirals against arbovirus infection. arbovirus infection cell-based antiviral screen. inhibition, % at 10 µM. actives 0.37% (n = 200,000); in the data active = inhibition above about 30%
KCC2 mod: KCC2 (human) Cl- transport modulation; B-score of Tl+ flux slope (higher = more flux/activation; lower = inhibition) at 10 µM; AID 1456; actives 2.2% (n = 190,000); KCC2 cells, thallium flux FluoZin-2 fluorescence; Q9H2X9;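 active = thallium flux slope and its plate-corrected score both differing from the plate sample mean at a set confidence after two filtering rounds, in either direction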;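 also: slope of fluorescence scaled to starting intensity during 10 to 20 s after thallium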
HSV replic up: HSV replication enhancement; HSV replication augmentation in cells, fold increase; actives 0.005% (n = 220,000); maximum fold increase; in the data active = maximum fold increase above about 1.5; inconclusive = no clear call, values can overlap the other calls; tested in PC3 cells
ROMK hit retest: confirmation of human ROMK potassium channel modulators; shares compounds with ROMK mod; ROMK thallium flux, fluorescence ratio; active compounds read low; normalized thallium flux (F/F0 slope) at 10 µM; actives 54% (n = 3,000);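 active = Flux at 10 µM at least 3 SD below or above vehicle control mean in one or both replicates; inconclusive = no clear call, values can overlap the other calls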
Large screens that a line does not name were inactive (follow-up assays come after a bar, where shown).

COc1ccccc1NC(=O)c1sc2nc(Cc3ccccc3)cc(C(F)(F)F)c2c1N	ROMK mod -5.5 | ROMK hit retest 0.048
Cc1ccc(S(=O)(=O)N2CCCC2)cc1[N+](=O)[O-]	none
COc1ccc(OC)c(/C=C2\SC(=S)N(C(C(=O)O)c3ccccc3)C2=O)c1 (stereo unspecified)	none (no result: Measles CPE, ROMK mod, Arbovirus inh, KCC2 mod) | ROMK hit retest 0.052
Cc1c(Cl)cccc1NC(=O)CSC(N)=O	ROMK mod -2.6 (no result: Measles CPE) | ROMK hit retest inactive
CC(C)CC(c1nnnn1CC1CCCO1)N1CCN(c2nc3ccccc3s2)CC1 (stereo unspecified)	none (no result: ROMK mod)
Cn1cnnc1Sc1ccc(/C=C(\CC(=O)O)c2nc3ccccc3s2)cc1[N+](=O)[O-]	none (no result: Measles CPE, ROMK mod, Arbovirus inh)
COc1cc(C(=O)NCC(=O)N/N=C(/C)c2cccs2)cc(OC)c1OC	none
S=c1[nH]nc(C2CCCCC2)n1/N=C/c1ccncc1	none (no result: Measles CPE, ROMK mod)
C(#Cc1ccccc1)C[N+]1(CC#Cc2cccc3ccccc23)CCOCC1	ROMK mod -2.4 (no result: Measles CPE) | ROMK hit retest 0.068
CC12CN(C(=S)Nc3ccccc3)CC(C)(CN(C(=S)Nc3ccccc3)C1)C2=O	none (no result: Measles CPE)
CCOc1cc(C)c(Cl)cc1S(=O)(=O)NC1CC(C)(C)NC(C)(C)C1	ROMK mod -3.7 | ROMK hit retest 0.064
S=C1NC[C@H](Cc2cccc3ccccc23)N1CC1CCCCC1	none (no result: Measles CPE, ROMK mod, Arbovirus inh)
O=C(c1ccc(C(F)(F)F)cc1)N1CCC(=O)N(C(COCc2ccc(C(F)(F)F)cc2)Cc2ccccc2)CC1 (stereo unspecified)	ROMK mod -4.1 | ROMK hit retest 0.066
CNC(=O)c1sccc1-n1cccc1	ROMK mod 2.89 | ROMK hit retest inactive
O=C(Nc1ccc2oc(-c3ccncc3)nc2c1)c1cccs1	Measles CPE 42 (no result: ROMK mod, KCC2 mod) | ROMK hit retest inactive
CCCNC(=O)Nc1nccs1	ROMK mod 1.7 | ROMK hit retest inconclusive
CCOc1cccc(C(=O)NC(=S)Nc2cccnc2)c1	none
C/C(=C1/SC(=S)N(CCC(=O)O)C1=O)c1ccc(O)cc1	none (no result: ROMK mod)
Cc1c(NC(=S)NC(=O)c2ccc(-c3ccc(Cl)cc3)o2)cccc1C(=O)O	ROMK mod 3.5 (no result: Measles CPE) | ROMK hit retest inactive
CCCNC(=S)N1CCN(C(c2ccccc2)c2ccccc2)CC1	ROMK mod -3.2 | ROMK hit retest inactive
Cc1nc2nc(-c3cccs3)cn2nc1C	ROMK mod -8.5 (no result: HSV replic up) | ROMK hit retest 0.042
CC(=O)Nc1ccc(OCCOc2ccc(/C=C3/C(=N)N4C=CSC4=NC3=O)cc2)cc1	ROMK mod 4.1 (no result: Measles CPE) | ROMK hit retest inconclusive
O=C(CNC(=O)c1ccccc1Cl)OC1CCOC1=O (stereo unspecified)	none (no result: Measles CPE)
CCOC(=O)N/N=C/c1cc(C)n(-c2cccc3ccccc23)c1C	none (no result: ROMK mod)
Cc1ccc(S(=O)(=O)N(C)c2ccc(C(=O)N3CCN(Cc4ccc5c(c4)OCO5)CC3)cc2)cc1	ROMK mod -5 (no result: KCC2 mod) | ROMK hit retest 0.063
CCOCCCNCC(=O)Nc1ccc(S(=O)(=O)NC(C)CC)cc1 (stereo unspecified)	none (no result: Measles CPE)
CC1CN(Cc2nc3c(c(=O)n(C)c(=O)n3C)n2Cc2ccc(Cl)cc2)CC(C)O1 (stereo unspecified)	none (no result: Measles CPE, ROMK mod, KCC2 mod, HSV replic up)
Cc1nn(Cc2ccccc2)c(Cl)c1C(=O)NCc1ccco1	none (no result: Measles CPE)
COC(=O)C1CCN(C(=O)CSc2ccccc2)CC1	none | ROMK hit retest inactive
Cc1cc(C)nc(SCc2nnc(SCC(=O)Nc3ccc(Cl)c(C(F)(F)F)c3)o2)n1	ROMK mod -3.9 | ROMK hit retest 0.064
COc1ccc(-n2c(C)c([N+](=O)[O-])c3ccc(O)c(CN4CCCCC4)c32)cc1	none
Cc1cc(C(=O)N/N=C/c2ccc[nH]2)no1	none
O=C(O)CCSc1nc2ccccc2s1	none (no result: ROMK mod, KCC2 mod)
O=C1CCCC/C1=N\Nc1ccc(C2CCCCC2)cc1	none (no result: Measles CPE, ROMK mod, Arbovirus inh)
COc1ccccc1N=Cc1c(C)[nH]n(-c2ccc(C)cc2C)c1=O	none (no result: Measles CPE, ROMK mod)
CN(C)c1ccc(/C=N/NC(=O)c2ccccc2Cl)cc1	none | ROMK hit retest inactive
CC(C)(C)OC(=O)C(Cl)(C(=O)OC(C)(C)C)c1ccc2nnnn2n1	none (no result: Measles CPE) | ROMK hit retest 0.064
CCN(CC)c1ccc(/C=N/NC(=O)c2ccc3nc[nH]c3c2)cc1	none (no result: Measles CPE, ROMK mod, Arbovirus inh) | ROMK hit retest inactive
CCOC(=O)N1CCN(C(=O)COc2ccc(Cl)c(C)c2)CC1	ROMK mod -3.6 (no result: Measles CPE) | ROMK hit retest 0.058
